The record followed here is PubChem BioAssay.

Test [1] has as its target Tumor necrosis factor receptor superfamily member 10B (Homo sapiens) (UniProt O14763). The experiment in a line: caspase-8 TRAIL sensitization, hit retest, confirmation, cell-based, NB7+caspase-8, with/without TRAIL, luminescence panel (AID 651596). The conditions noted are these: NB7 neuroblastoma + caspase-8, TRAIL sensitization, luminescence viability, with TRAIL, mean of runs, at 10 µM, stronger effect = higher value.

Assay in test [2]: as above
The conditions noted are these: NB7 neuroblastoma + caspase-8, without TRAIL, luminescence viability, without TRAIL, mean of runs, at 10 µM.

Chain of Tumor necrosis factor receptor superfamily member 10B (Homo sapiens) (O14763 whole entry, looked up): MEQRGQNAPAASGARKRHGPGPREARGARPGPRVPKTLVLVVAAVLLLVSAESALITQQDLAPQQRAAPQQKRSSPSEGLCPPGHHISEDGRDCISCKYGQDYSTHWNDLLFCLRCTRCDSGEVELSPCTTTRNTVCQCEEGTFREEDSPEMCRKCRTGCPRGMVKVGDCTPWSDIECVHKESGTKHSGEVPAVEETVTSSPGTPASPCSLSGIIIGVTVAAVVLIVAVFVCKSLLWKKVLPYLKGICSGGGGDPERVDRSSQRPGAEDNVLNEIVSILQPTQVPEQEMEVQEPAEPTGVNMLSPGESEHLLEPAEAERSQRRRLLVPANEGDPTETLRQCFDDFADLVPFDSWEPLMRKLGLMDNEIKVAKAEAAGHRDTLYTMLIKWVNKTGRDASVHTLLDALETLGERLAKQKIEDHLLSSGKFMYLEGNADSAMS

In the case of `Cc1cc(NC(=O)c2ccc(C(C)(C)C)cc2)no1`, the activity was 77.8% in test [1] and 79.9% in test [2].

Regarding `O=C(Oc1c(CN2CCOCC2)cc(Cl)c2cccnc12)c1ccccc1Br`, the values for the activity in test [1] and in test [2] were 53.5% and 52.8%, respectively.

In the case of `Clc1ccc(-c2nnc(SCc3ccon3)o2)c(Cl)c1`, the activity in test [1] stood at 51.8%; in test [2], 58.7%.

In the case of `C=C1C(=O)OC2C=C(CO)C3OC3C3OC3(C)CC(OC(=O)/C(=C/C)COC(C)=O)C12` (centres undefined), the activity was found to be 70.1% in test [1] and 81% in test [2].

`CCOC(=O)c1sc(NC(=O)c2ccc(OC(C)=O)cc2)nc1C`: the activity worked out at 61.3% in test [1] and 57.9% in test [2].

As to `CCC(=O)N1CCCc2cc(S(=O)(=O)N3CCN(c4ccccc4F)CC3)ccc21`, the activity is 17.2% in test [1] and 1.9% in test [2].

As to `O=[N+]([O-])c1ccc(-[n+]2ccc3ccccc3c2)c([N+](=O)[O-])c1`, the activity in test [1] is 93.3%; in test [2], 98.8%.

Take `NC(c1csc(NC(=O)Nc2ccc(OC(F)(F)F)cc2)n1)C1CCCCC1` (centres undefined): the activity in test [1] came to 63.7%; in test [2] it was 92.2%.

On to `Cn1c(NC(=O)c2ccc(F)cc2)nc2ccccc21`, for which the activity in test [1] was 45.1%; in test [2] it was 57.1%.

`O=S1(=O)N=C(Nc2nc3c(s2)CCCC3)c2ccccc21`: the activity was 75.7% in test [1] and 81.4% in test [2].

For `CC(C)CC(/C(O)=C(\C#N)c1nc2ccccc2[nH]1)N1C(=O)c2ccccc2C1=O` (centres undefined), the values for the activity in test [1] and in test [2] were 66.3% and 61.7%, respectively.

In the case of `CCc1ccc(/C=N/Nc2ncnc3nc[nH]c23)cc1`, the activity came out at 47.1% in test [1] and 41.7% in test [2].

As to `CC(C)(C)C(=O)N1CCc2cc(-c3csc(N)n3)ccc21`, the activity is 91.8% in test [1] and 88.1% in test [2].

For the molecule `O=C(Nc1ccccc1)Nc1ccc(C(=O)N2CCCC2)cc1`, the activity in test [1] came out at 65.6%; in test [2], 71.5%.

As to `COc1ccc(C(=O)Nc2ccccc2C(=O)N/N=C/c2ccncc2)cc1OC`, the results for the activity in test [1] and in test [2] were 97.7% and 96.3%, respectively.

With `c1c2c(cc3sc(N4CCOCC4)nc13)OCCO2`, the activity in test [1] came out at 66.8%; in test [2] it was 75%.

As to `Cc1ccccc1/C(N)=N/OC(=O)/C=C/c1ccccc1`, the activity in test [1] was found to be 98.7%; in test [2], 97.3%.

Turning to `O=C(C[C@H]1C[C@H](C(=O)N2CCCCC2)[C@@]2(CCc3ccccc3)c3[nH]c4ccc(Cl)cc4c3CCN2C1=O)NCCC1=CCCCC1`, the activity turned out to be 46.3% in test [1] and 86.7% in test [2].

Regarding `COc1ccc(C2CC(c3ccc(Br)cc3)=NN2C(=O)CSC2=NN3CCCC(=O)N=C3S2)cc1` (centres undefined), the activity was 95.8% in test [1] and 90.9% in test [2].

In the case of `Fc1cccc(/C=N/Nc2nncc3ccccc23)c1`, the activity in test [1] turned out to be 79.5%; in test [2] it was 78.8%.

Turning to `Cc1ccc2nc(-c3ccc(NC(=O)COC(=O)c4cncc(Br)c4)cc3)sc2c1`, the figures for the activity in test [1] and in test [2] were 60.7% and 60.1%, respectively.

`CCS(=O)(=O)c1ncc(Cl)c(C(=O)Nc2ccc(C)cc2)n1`: the activity was found to be 78.6% in test [1] and 86.8% in test [2].

On to `Cc1cccc(NC(=O)c2cnc3ccccn3c2=O)c1`, for which the activity in test [1] is 69%; in test [2], 62.9%.

On to `COC(=O)c1ccc(CCc2cc(O)c(Br)cc2O)cc1`, for which the activity in test [1] was found to be 15%; in test [2], 19.7%.

`O=C(Nc1ccc(N2CCOCC2)cc1)c1cnccn1`: the activity in test [1] was determined as 84.4%; in test [2], 82.8%.

Turning to `O=c1c2ccccc2oc2ccc(-c3ccc4cc[nH]c4c3)cc12`, the activity in test [1] was 36.5%; in test [2] it was 35.8%.

For `O=C(Nc1ccc2c(c1)OCCO2)C(=O)c1c[nH]c2ccccc12`, the values for the activity in test [1] and in test [2] were 83.2% and 90.5%, respectively.

As for `COc1ccc(NC(=O)c2ccc(OC)cc2)cc1`, the activity in test [1] worked out at 54.2%; in test [2], 42.5%.

In the case of `CS(=O)(=O)c1nc(-c2ccc(Br)cc2)cc(-c2ccccc2)c1C#N`, the activity came out at 94% in test [1] and 98.9% in test [2].

Turning to `Cn1cnc([N+](=O)[O-])c1Sc1nc(N)nc2c1ncn2C1CC(O)C(CO)O1` (centres undefined), the activity in test [1] was 68.8%; in test [2], 65.6%.

As to `Cn1c2c(c(=O)n(C)c1=O)C(C(F)(F)F)(C(F)(F)F)N=C(c1ccc(Cl)cc1)N2`, the activity in test [1] amounted to 54.8%; in test [2], 52.3%.

As for `CCOC(=O)c1sc2nc(-c3cccnc3)ccc2c1N`, the activity in test [1] was 56%; in test [2], 49.2%.

On to `CCOc1ccc(CN(C)C(=O)[C@H](Cc2ccccc2)NC(=O)OCc2ccccc2)cc1OC`, for which the activity was -12.3% in test [1] and 1.82% in test [2].

As for `O=C(N/N=C/c1ccc(-c2cccc(C(F)(F)F)c2)o1)c1cccc(F)c1`, the activity in test [1] stood at 62.7%; in test [2], 50.6%.

Regarding `CS(=O)(=O)c1ccc2nc(NC(=O)c3ccco3)sc2c1`, the activity came to 61% in test [1] and 57.8% in test [2].

In the case of `COc1ccccc1Nc1nc(N)nc(CCl)n1`, the activity in test [1] was determined as 98.8%; in test [2], 96.4%.

Regarding `O=C(NC(=S)N1CCN(c2ccc(C(F)(F)F)cc2[N+](=O)[O-])CC1)c1cccs1`, the activity in test [1] amounted to 60.9%; in test [2], 62.1%.

As to `Cc1ccnc(NC(=O)c2ccc3c(c2)OCO3)c1`, the activity in test [1] worked out at 82.5%; in test [2], 82.9%.

Turning to `NC(=S)NN=C1c2cc(OCCN3CCOCC3)ccc2-c2ccc(OCCN3CCOCC3)cc21`, the activity in test [1] came to 99%; in test [2], 99.5%.

With `CCN1CCN(CCCNC(=O)c2ccc3c(c2)NC(=O)/C(=C\c2cccc(C)c2)S3)CC1`, the activity in test [1] is 41.4%; in test [2], 89.2%.

For `Cc1nc(NCC2CCCO2)nc2c1C(=O)CC(C)C2` (centres undefined), the activity in test [1] is 33%; in test [2] it was 40.6%.

`CC(C)c1ccc(/C=N/NC(=O)c2ccccn2)cc1`: the activity in test [1] was 86.9%; in test [2], 76.6%.
